Source: PubChem BioAssay

What was measured:
[1] = system: Human papillomavirus type 1a protein E7 (residues 44-93); assay: small molecules binding HPV E7 44-93 – biochemical, small-molecule microarray, residues 44-93, 635 nm fluorescence, primary screen (AID 1108); conditions: fluorescence 635 nm, higher = more signal;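 also: E7 fragment applied at 1 µg/mL in TBST for 1 h at 4 C; score combines spot fluorescence with its signal to noise ratio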
[2] = hepatitis C replication reporter changes, two-sided – Huh7 cells, luciferase reporter, HCV replication inhibitor project, primary screen (AID 1109); conditions: Huh7 HCV replicon luciferase reporter, 48 h; higher = more signal;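 also: huh7 hepatoma cells harbouring a luciferase neomycin HCV replicon reporter; luciferase luminescence as measure of HCV replicon replication; test concentration not given here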
[3] = biological target: Left-right determination factor 2 (Homo sapiens) (UniProt O00292); assay: small molecules binding LEFTY2 protein – biochemical, small-molecule microarray, 635 nm fluorescence scan, primary screen (AID 1110); conditions: higher = more signal
Left-right determination factor 2 (Homo sapiens), sequence (O00292 whole entry, looked up): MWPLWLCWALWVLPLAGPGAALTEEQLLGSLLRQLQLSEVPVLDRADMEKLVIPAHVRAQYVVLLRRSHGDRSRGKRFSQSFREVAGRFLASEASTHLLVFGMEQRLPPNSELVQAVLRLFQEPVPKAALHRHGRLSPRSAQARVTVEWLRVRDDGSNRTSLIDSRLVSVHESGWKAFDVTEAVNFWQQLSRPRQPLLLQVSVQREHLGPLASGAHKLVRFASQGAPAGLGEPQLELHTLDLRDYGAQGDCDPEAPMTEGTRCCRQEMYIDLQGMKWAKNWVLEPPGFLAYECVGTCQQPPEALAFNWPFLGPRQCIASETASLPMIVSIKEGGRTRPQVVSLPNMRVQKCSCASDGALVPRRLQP

[4] = biological target: Calmodulin-1 (Homo sapiens) (UniProt P0DP23); assay: small molecules binding calmodulin-1 with EGTA – biochemical, small-molecule microarray, Cy5-labelled CALM1, profiling panel (AID 1111); conditions: Cy5-CALM1 binding fluorescence, higher = more signal;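 also: labelled calmodulin applied in Tris saline Tween buffer holding calcium plus EGTA and DTT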
[5] = biological target: Calmodulin-1 (Homo sapiens) (UniProt P0DP23); assay: small molecules binding Ca-loaded calmodulin-1 – biochemical, small-molecule microarray, Cy5-labelled CALM1, plus calcium, artefact control for SMM control-protein annotation, profiling panel (AID 1112); conditions: Cy5-CALM1 binding fluorescence, higher = more signal;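 also: score merges spot fluorescence with signal to noise from triplicate slides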
[6] = probe aWnt5a binding to arrayed compounds – biochemical, biotinylated probe, 635/667 nm fluorescence, primary screen (AID 1113); conditions: small-molecule microarray, higher = more signal;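 also: score merges 667 nm fluorescence intensity with signal-to-noise per printed feature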
[7] = probe aShh binding to arrayed compounds – biochemical, biotinylated probe, 635/667 nm fluorescence, primary screen (AID 1114); conditions: small-molecule microarray, higher = more signal;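 also: probe is biotin-labelled aShh protein from a stem cell growth factor screen; measures binding of labelled protein to compounds printed on the slide; score merges feature fluorescence at 667 nm with signal-to-noise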
[8] = probe aNog binding to arrayed compounds – biochemical, biotinylated probe, 635/667 nm fluorescence, primary screen (AID 1115); conditions: small-molecule microarray, higher = more signal;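 also: probe is biotinylated aNog protein used at 0.15 µg/mL for 1 h at 4 C; z-score combines 667 nm fluorescence of each spot with its signal to noise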
[9] = biological target: Torsin-1A-interacting protein 1 (Homo sapiens) (UniProt Q5JTV8); assay: compound microarray binding of lysate hLAP1 – cell lysate, small-molecule microarray, COS7 lysate, 635/667 nm fluorescence, primary screen (AID 1116); conditions: 635 nm fluorescence, higher = more signal
Torsin-1A-interacting protein 1 (Homo sapiens), sequence (Q5JTV8 whole entry, looked up): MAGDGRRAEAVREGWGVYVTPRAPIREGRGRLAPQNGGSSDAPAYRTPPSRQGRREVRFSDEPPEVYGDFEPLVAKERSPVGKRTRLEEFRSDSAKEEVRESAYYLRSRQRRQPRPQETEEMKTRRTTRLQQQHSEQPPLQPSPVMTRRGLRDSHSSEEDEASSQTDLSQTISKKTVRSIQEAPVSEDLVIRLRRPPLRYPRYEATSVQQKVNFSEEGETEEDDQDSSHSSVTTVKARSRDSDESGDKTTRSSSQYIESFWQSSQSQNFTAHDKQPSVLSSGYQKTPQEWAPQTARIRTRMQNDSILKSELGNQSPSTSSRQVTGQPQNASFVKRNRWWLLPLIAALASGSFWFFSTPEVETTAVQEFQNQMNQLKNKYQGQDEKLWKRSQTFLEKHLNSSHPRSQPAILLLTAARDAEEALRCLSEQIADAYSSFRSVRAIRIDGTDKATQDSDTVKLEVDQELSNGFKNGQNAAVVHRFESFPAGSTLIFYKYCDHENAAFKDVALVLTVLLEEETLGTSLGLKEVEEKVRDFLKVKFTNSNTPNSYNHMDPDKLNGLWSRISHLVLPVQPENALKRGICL

[10] = biological target: Alpha-bungarotoxin (Bungarus multicinctus) (UniProt P60615); assay: compounds binding labelled alpha-BTX control protein – biochemical, small-molecule microarray, Alexa647 label, 635/667 nm fluorescence, artefact control for SMM control protein annotation, profiling panel (AID 1117); conditions: alpha-BTX-A647 binding fluorescence, higher = more signal
Alpha-bungarotoxin (Bungarus multicinctus), sequence (P60615 whole entry, looked up): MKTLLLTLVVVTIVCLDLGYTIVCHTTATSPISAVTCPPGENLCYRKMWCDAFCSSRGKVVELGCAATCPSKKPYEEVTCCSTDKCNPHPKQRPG

SMILES	composite z-score [1]	z-score [2]	composite z-score [3]	composite z-score [4]	composite z-score [5]	composite z-score [6]	composite z-score [7]	composite z-score [8]	composite z-score [9]	composite z-score [10]
[N-]=[N+]=NCc1ccccc1[C@H]1OC(c2ccc(OCCCO)cc2)=N[C@@]1(Cc1ccccc1)C(=O)N1CCOCC1	1.06	-2.31	0.335	1.48	0.779	0.186	-0.226	-0.461	1.43	1.28
CCCCC(=C=CC[C@@H](O)c1ccc(OCCO)cc1)C[C@@H](O)c1ccccn1	-0.0715	-1.49	0.288	0.421	0.0751	-0.0685	0.0611	0.157	0.642	0.0829
CCCCN1CC=CC23O[C@@H]4/C=C\CCC(C)OC(=O)C4[C@H]2C(=O)N(C(C)CO)[C@@H]3C1=O (stereo not given in full)	-1.13	0.263	-0.0716	-0.325	-1.04	-0.178	-0.2	-0.188	0.201	-0.606
O=C(NCCO)C1=C[C@H](Oc2ccccc2I)[C@@H](O)[C@H](NCc2ccc(F)cc2)C1	-0.938	-3.66	0.949	-0.815	-2.87	-0.237	-0.262	-0.0542	5.01	-0.89
CCCCNC(=O)c1ccc(C#C[Si](C)(C)C)c(OC(C)=O)c1	0.315	0.93	0.431	-0.262	-0.834	-0.191	0.0952	-0.185	0.37	0.25
COC(=O)[C@@]1(CCC(=O)OC(C)(C)C)N=C(c2ccc(OCCCO)cc2)O[C@H]1c1ccccc1CN=[N+]=[N-]	0.263	-2.6	-0.471	0.183	-0.222	0.0079	-0.0035	-0.0655	0.868	0.592
C=CCNC(=O)[C@@H]1[C@H]2C(=O)O[C@H](c3ccccc3)[C@H](c3ccccc3)N2[C@H](c2ccc(O)cc2)[C@@]12C(=O)Nc1ccc(C#CC3(O)CCCCCC3)cc12	0.754	-0.608	0.0712	-0.542	-0.0571	-0.127	0.488	-0.499	0.824	-0.243
C=CCC(OC(C)=O)[C@@H]1[C@@H](N(Cc2ccc(-c3cccc(C(F)(F)F)c3)o2)C(=O)Cc2ccc(F)cc2)c2cc(OCCCO)ccc2N1C(=O)c1ccc2ccccc2n1 (stereo not given in full)	-0.848	-0.937	-0.0009	-0.297	0.195	-0.0462	-0.185	-0.172	0.0265	-0.124
COC(=O)Cn1c(C(=O)N(C)C)cc2c1C[C@H]1CN(C(=O)c3ccccc3)[C@@](Cc3ccc(OC)cc3)(C(=O)OC)[C@@H]21	1.3	-1.69	-0.212	0.966	-0.39	0.409	0.297	2.26	1.8	0.299
CCCCCN1CC=CC23O[C@@H]4C=CCOC(=O)[C@@H]4[C@H]2C(=O)N(CCCCCO)[C@@H]3C1=O (stereo not given in full)	-0.678	-0.0591	-1.19	-0.511	-0.177	-0.209	-0.0035	-0.223	0.229	-0.724
COc1cc(OC)c(C(O)C2C=CC3C(=O)N(c4ccccc4)C(=O)C3N2Nc2ccccc2F)cc1Br (stereo not given)	1.31	-1.17	-0.137	1.96	0.764	-0.0462	0.279	1.62	1.63	1.92
COCCOC(=O)N1C(=O)[C@@]2(c3cc(C#CC4(O)CCCCCC4)ccc31)[C@H](C(=O)N1CCc3cc(OC)c(OC)cc3C1)[C@H]1C(=O)O[C@H](c3ccccc3)[C@H](c3ccccc3)N1[C@@H]2c1ccc(O)cc1	1.02	-1.01	0.729	0.621	-0.394	-0.0512	0.191	-0.411	1.12	1.17
CC(C)C[C@@H]1NC(=O)C([C@@H](C)OCc2ccccc2)NC(=O)[C@@]23C(=O)N[C@@H](Cc4ccccc4)C2[C@H](C)[C@@]2(C)O[C@H]2C3/C=C/CC/C=C/CNC1=O (stereo not given in full)	1.12	-2.63	0.458	-0.407	-0.543	-0.15	-0.0064	-0.24	0.0641	-0.0687
CCCCC(=C=CC[C@H](O)c1ccc(OCCO)cc1)C[C@H](O)c1ccccn1	1.31	-0.028	0.295	0.587	-0.758	-0.0758	-0.0011	0.253	0.875	0.634
CCOC(=O)C[C@H]1[C@H](OC(=O)c2ccc(-c3ccccc3)cc2)[C@@H](NC(=O)c2ccc3ccccc3c2)c2cc(OCCCO)ccc2N1C(=O)c1ccccc1	0.965	-1.09	0.564	0.128	0.116	0.163	0.0637	0.0395	0.341	0.509
COCC(=C=CC[C@@H](O)c1cccc(OCCO)c1)C[C@@H](O)COCc1ccccc1	0.276	-0.81	-0.0586	1.8	1.35	0.284	0.0633	-0.215	3.66	0.116
C=C(COC)C(=O)CC[C@@H](OC(C)=O)c1ccc(OCCO)cc1	-0.133	-1.23	-0.374	-0.473	-0.621	-0.154	0.0373	0.197	0.119	1.39
